# M1 ag: activates human CHRM1 receptor. P11229. CHO-K1 hM1, Fluo-8 calcium fluorescence, agonist mode; 0% DMSO, 100% acetylcholine EC100. activation, % at 3 µM. hit rate 0.33% among 360,000;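 active means activation above the run's mean compound activation plus 3 SD, cut at about 16% in these data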;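 further: peak over basal fluorescence ratio within a 140 s kinetic read after compound addition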
# Target sequence (P11229 whole entry, looked up): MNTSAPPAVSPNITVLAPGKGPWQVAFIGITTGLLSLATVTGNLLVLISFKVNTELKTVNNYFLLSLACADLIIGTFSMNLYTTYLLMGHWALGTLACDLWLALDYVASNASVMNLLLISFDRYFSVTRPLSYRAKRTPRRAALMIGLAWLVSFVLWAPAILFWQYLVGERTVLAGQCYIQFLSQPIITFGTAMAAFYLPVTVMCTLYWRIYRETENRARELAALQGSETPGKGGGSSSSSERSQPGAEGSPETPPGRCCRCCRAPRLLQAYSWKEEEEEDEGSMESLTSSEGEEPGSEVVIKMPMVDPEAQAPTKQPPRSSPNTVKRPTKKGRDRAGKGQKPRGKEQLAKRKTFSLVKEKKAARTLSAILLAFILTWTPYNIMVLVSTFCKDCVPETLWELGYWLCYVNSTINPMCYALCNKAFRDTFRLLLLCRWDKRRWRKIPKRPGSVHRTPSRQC
# CHO-K1 Ca PAM: M1 PAM counterscreen hit in parental CHO-K1 cells; AID 602247; activation, % at 3 µM; ATP EC20, Fluo-8 calcium fluorescence; 0% at ATP EC20, 100% at ATP max; hit rate 0.02% among 360,000;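 active means activation above the run cutoff, the mean activation of all test compounds plus 3 SD, cut at about 40% in these data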;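 further: peak over basal fluorescence ratio in a 140 s read after ATP addition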
# M1 PAM: human CHRM1 positive allosteric modulation; P11229; activation, % at 3 µM; CHO-K1 hM1, Fluo-8 calcium fluorescence, ACh EC20; 0% = ACh EC20, 100% = maximal ACh; AID 588819; hit rate 0.088% among 360,000; in the data active means activation above about 19%, passing the limit was not always enough
# CHO-K1 Ca ag: nonselective activator or artifact in parental CHO-K1 cells; Fluo-8 calcium fluorescence; scaled to maximal ATP response, vehicle zero; activation, % at 3 µM; hit rate 0.48% among 360,000; in the data active means activation above about 15%;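 further: untransfected CHO-K1 host cells lacking M1 receptor as counterscreen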
# M1 antag: human CHRM1 antagonism | inhibition, % at 3 µM | hit rate 1.3% among 360,000 | AID 588852 | CHO-K1 hM1, Fluo-8 calcium fluorescence, ACh EC80 antagonist;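 active means percent inhibition above its own plate's cutoff, namely the mean of that plate's compound wells plus 3 SD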;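 further: peak over basal fluorescence ratio during 140 s after agonist addition; 0% = ACh EC80 plus DMSO and 100% = DMSO alone without agonist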
# CHO-K1 Ca antag: M1 antagonist counterscreen hit in parental CHO-K1 cells; inhibition, % at 3 µM; AID 602250; hit rate 0.6% among 360,000; ATP-induced calcium, Fluo-8 fluorescence;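 active means inhibition above a per-plate cutoff, the plate's mean sample inhibition plus 3 SD, cut at about 24% in these data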;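 further: 0% = DMSO plus EC80 ATP and 100% = DMSO alone without ATP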
# * = called active by the depositor. Only some compounds are listed: those with a hit (about 2.3% of all), similar ones and a draw of the others.
SMILES,M1 ag,CHO-K1 Ca PAM,M1 PAM,CHO-K1 Ca ag,M1 antag,CHO-K1 Ca antag
COc1ccc(NC(=O)c2cc(-c3ccc(F)cc3OC(C)C)n[nH]2)cn1,-4,20,-5,5,8,5
CCn1c(SCc2ccccc2)nnc1-c1ccc(S(=O)(=O)N2CCCCC2)cc1,-2,9,-12,6,27*,2
COc1ccc(N(CC(=O)Nc2ccc(F)c(Cl)c2)S(=O)(=O)c2c(C)noc2C)cc1,-1,-6,4,0,0,26*
COc1ccc(Cn2ccnc2)cc1Br,-3,14,-1,2,-5,-11
Cc1cccc(CCN(CC(=O)NCc2ccc(F)cc2)C(=O)c2csnn2)c1,-1,2,4,3,-3,1
CC1CCCN(CCOc2ccc3ccccc3c2Br)C1 (stereo unspecified),-7,15,2,5,-3,-4
COc1cccc(-c2c(C(=O)N/N=C(\C)c3cccs3)nnn2-c2nonc2N)c1,34*,7,16,5,-2,-7
CCC[C@@H](NS(=O)(=O)c1ccc(C)cc1)C(=O)Oc1ccc2c3c(c(=O)oc2c1)CCC3,2,12,-25,12,38*,7
COc1cccc(CN2CC(C(=O)N(C)C3CCOCC3)CCC2=O)c1 (stereo unspecified),-4,-6,3,0,-9,30*
OC(COC(c1ccccc1)c1ccccc1)CN1CCN(c2ccccn2)CC1 (stereo unspecified),-8,15,-26,5,42*,-1
O=C(NC1CCCCC1)C1COc2ccccc2O1 (stereo unspecified),-7,3,-26,1,46*,-3
COc1ccc(C(=O)NC(C(=O)OCC(=O)Nc2sccc2C(N)=O)C(C)C)cc1 (stereo unspecified),2,-13,-1,7,11,1
CC1CCCC(NC(=O)COC(=O)c2ccc3ncsc3c2)C1C (stereo unspecified),-3,-3,4,1,-6,-17
COC(=O)CSc1nnc2n(-c3ccc(OC)cc3)c(=O)c3c4c(sc3n12)CCCCC4,-4,-2,1,-1,5,24*
COc1cc(Cl)c(CN2CCC(CO)(CCOc3ccccc3)CC2)cc1OC,-7,15,0,3,-4,-5
CC(C)(C)c1ccc(C(=O)OCC(=O)N2CCC(c3ccccc3)=N2)cc1,-8,10,-9,0,5,-14
COc1ccc(C2c3[nH]c4ccccc4c3CCN2C(=O)c2ccccc2C(C)=O)c(F)c1 (stereo unspecified),-2,9,12,3,-21,2
CCN1/C(=C\c2ccc3cc(C)ccc3[n+]2CC)Sc2cc(C)c(C)cc21,13,-4,-12,18*,52*,35*
C=CCn1c(=O)/c(=C/c2ccsc2)s/c1=C(\C#N)C(=O)NCCN1CCOCC1,-4,-3,9,0,-26,-5
COc1cc(CN(CCN(C)C)Cc2ccccc2)ccc1OCc1ccccc1,-9,-4,-24,1,51*,11
Cc1ccc(C2(c3ccc(C)cc3)CC2C(=O)Nc2ccc([N+](=O)[O-])cc2O)cc1 (stereo unspecified),3,0,-20,9,25*,18
Cc1cccc[n+]1CC(=O)N1c2ccccc2Sc2ccccc21,-13,13,-34,0,99*,-5
CCOc1ccc(N2CC(C(=O)Nc3ccc(S(=O)(=O)N4CCCCC4)cc3)CC2=O)cc1 (stereo unspecified),-6,15,5,0,-15,68*
O=C(Cc1nc(-c2ccc([N+](=O)[O-])cc2)cs1)Nc1ccccc1,18*,19,7,8,-4,-7
Cc1nn(-c2ccccc2)c2sc(-c3n[nH]c(=S)o3)cc12,-3,-7,8,-1,3,25*
SMILES,M1 ag,CHO-K1 Ca PAM,M1 PAM,CHO-K1 Ca ag,M1 antag,CHO-K1 Ca antag
CC(=O)c1cc2ccccc2oc1=O,-4,12,7,0,-7,-21
O=C(CC(Nc1ccc(F)cc1)C(=O)OCC(=O)c1cccs1)c1ccccc1 (stereo unspecified),-8,12,-1,8,4,8
Cc1nnsc1SCCNC(=O)Nc1ccc(Cl)cc1,3,-15,-13,14,37*,18
CC(C)Oc1cc(F)ccc1-c1cc(C(=O)Nc2cccc(C(F)(F)F)c2)[nH]n1,-4,-14,-22,0,35*,11
CCn1c(SCC(=O)Nc2cccc(C)c2)nc2c(c1=O)SC(C)C2 (stereo unspecified),-4,-3,0,1,-2,35*
O=C1[C@H]2[C@@H](c3ccc(F)cc3)N3C(=O)N(c4cccc(Br)c4)C(=O)[C@@]3(Cc3ccc(Cl)cc3)[C@H]2C(=O)N1C1CCCCC1,4,2,27*,0,-17,-2
O=C(Cc1ccccc1)NC(NC(=O)Cc1ccccc1)c1cccc([N+](=O)[O-])c1,-5,11,9,0,-6,-5
Cc1ccc(/C=C(\NC(=O)c2ccc(C)cc2)C(=O)NCCCn2ccnc2)cc1,-11,-4,3,-1,-10,5
CCN(Cc1ccccc1)C(=O)c1cc(-c2ccc(OC)c(OC)c2)nc2ccccc12,-4,-6,-12,5,35*,3
CC(NC(=O)COC(=O)c1ccccc1SCC(=O)N1CCCC1)c1ccccc1 (stereo unspecified),-3,-22,-4,2,10,9
COc1ccccc1NC(=O)CN(c1ccccc1)S(=O)(=O)c1ccccc1,-1,11,5,1,-2,-9
CCCNC(=O)c1cc(C2CCCCN2C(=O)CCCc2ccccc2)on1 (stereo unspecified),-6,-24,-10,1,10,25*
Cn1c(=O)[nH]c(=O)c2c1nc(NCc1ccccc1)n2CCCc1ccccc1,0,-10,-11,-1,10,26*
CCN1CCC2(CC1)N=C(c1ccc(F)cc1)C(=S)N2,-8,11,-22,4,39*,-8
CSc1ncccc1C(=O)NCCc1ccc(S(N)(=O)=O)cc1,-3,-4,2,0,2,-5
O=C(NCCCN1CCOCC1)c1ccc2c(c1)N(Cc1c(F)cccc1Cl)C(=O)CS2,-11,-13,-33,2,100*,-1
CNS(=O)(=O)c1ccc(NC(=O)C2c3ccccc3Oc3ccccc32)cc1,7,34,9,3,1,-8
Fc1cccc(NC(=S)NCCc2ccccc2)c1,-3,6,-6,5,10,11
